# Measurements reported in PubChem BioAssay AID463190 (Sanford-Burnham Center for Chemical Genomics, 2010).
# Among all 330,000 compounds or so, about 7,300 (2.2%) were called active. The list comes from a sample in which actives are over-represented; it also holds similar structures and randomly drawn compounds. A number with no mark means an inactive call.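 The calls were made as follows: active = inhibition of at least 40%; inactive = the rest.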
# Experiment: growth inhibition of tim10-1 ts yeast – luminescence, uHTS, primary screen (AID 463190);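 also: mutant grown at 25 °C; 0% = DMSO wells with yeast and 100% = wells holding no yeast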
# Details: S. cerevisiae tim10-1 ts strain growth, BacTiter-Glo, 24 h; at 20 µM; hits give high values
row,SMILES,inhibition
1,COc1ccc(C(C#N)(CC(=O)O)c2cnccn2)cc1OC (stereo unspecified),-2.88%
2,CSc1nnc(C2CCCN(CC(=O)Nc3ccccc3N3CCOCC3)C2)n1C(C)C (stereo unspecified),-3.94%
3,O=C(NCC(c1cccs1)N1CCOCC1)c1cc(Cl)ccc1[N+](=O)[O-] (stereo unspecified),3.29%
4,N#C/C(=C\c1ccc(O)c(O)c1)C(=O)NCc1ccccc1,-4.07%
5,N/C(=N\OC(=O)CC1CCCCC1)c1ccccc1,49.3% (active)
6,Cc1cccc(C(=O)NCC(=O)OCC(=O)N2CC3(C)CC2CC(C)(C)C3)c1 (stereo unspecified),15.2%
7,O=C(CN1CCCC1)Nc1sc2c(c1C(=O)Nc1ccccc1)CCCC2,2.11%
8,Cn1c2ccccc2c(=O)c2c(O)cccc21,6.4%
9,COc1ccc(-c2cc(=O)oc3cc(OCC(=O)N[C@@H](Cc4c[nH]c5ccccc45)C(=O)O)ccc23)cc1,16.2%
10,Cn1c(N)c(C(=O)COC(=O)/C=C/c2cccc(C(F)(F)F)c2)c(=O)n(C)c1=O,17.7%
11,CC12CN(NC(=O)c3ccc(Cl)cc3)C3(C#N)CC1CCC23C (stereo unspecified),36.5%
12,Cc1sc2ncnc(SCC(=O)Nc3ccc(CN4CCCC4)cc3)c2c1C,46.3% (active)
13,O=C(Nc1cccc(F)c1)NC1CCCc2ccccc21 (stereo unspecified),30.5%
14,CCc1cc(C(N)=O)c(NC(=O)c2ccc(OC)cc2)s1,45.5% (active)
15,COC(=O)N/N=C/c1ccc(/C=N/NC(=O)OC)cc1,7.21%
16,O=C(c1cc(C(=O)N2CCN(c3ccc(F)cc3)CC2)cc([N+](=O)[O-])c1)N1CCN(c2ccc(F)cc2)CC1,-17.5%
17,N#CC(C(N)=O)=C1CCC2(CC1)OCCCCO2,17.1%
18,Cc1cccc(NS(=O)(=O)c2cccc(C(=O)NNC(=O)c3ccccc3O)c2)c1,21.6%
19,Cc1cccc([C@H]2[C@@H]3C=CC[C@@H](C)[C@@H]3C(=O)N2Cc2ccccc2)c1,33.1%
20,O=C(Nc1ccccc1Cl)/C(Cl)=C(\Cl)S(=O)c1ccccc1 (stereo unspecified),78.1% (active)
21,Cc1onc(-c2ccccc2Cl)c1C(=O)OCC(=O)c1ccccc1,11.7%
22,COc1ccc(Cl)cc1NC(=O)CN1CCN(C(=O)N2CCOCC2)CC1,1.52%
23,CC(C)(C)NC(=O)/C(=C/c1cccnc1)NC(=O)c1ccco1,-15.4%

row,SMILES,inhibition
1,CC1CCCCN1C(=S)NCc1ccccc1 (stereo unspecified),-0.074%
2,O=[N+]([O-])c1cc(C(F)(F)F)ccc1NN=C1CCCC1,-6.28%
3,CCOC(=O)c1ccccc1N1C(=O)C2Sc3[nH]c(=O)sc3C(/C=C/c3ccccc3)C2C1=O (stereo unspecified),40.6% (active)
4,CN(CC(=O)Nc1cccc(F)c1)C(=O)C1CSC2(C)CCC(=O)N12 (stereo unspecified),2.74%
5,COc1ccnc(Oc2ccccc2)n1,-10.3%
6,COc1ccc(N(CC(=O)Nc2cc(OC)ccc2OC)S(=O)(=O)c2c(C)noc2C)cc1,29.9%
7,COc1ccccc1CNC(=O)CCCN1C(=O)NC2(CCCC2)C1=O,6.1%
8,CCc1ccc(C(=O)NC(=S)Nc2ccccc2N2CCOCC2)cc1,40.2% (active)
9,COc1ccccc1/C=C/C1=NC(=C\N(C)C)/C(=O)O1,21%
10,O=C(Nc1ccc(F)cc1)C1CCN(C(=O)c2ccc([N+](=O)[O-])cc2)CC1,2.2%
11,CCOc1ccc(OCc2cccc(C(=O)N(CC)CC)c2)cc1,21.6%
12,COc1ccccc1/C=C/C(=O)NC1CC2CCC1C2 (stereo unspecified),19.5%
13,Cc1ccc(S(=O)(=O)NCCC(c2ccccc2)c2ccccc2)cc1C(=O)O,25.2%
14,Cc1ccnc2nc(C(=O)OCC(=O)N(CC(C)C)CC(C)C)nn12,13.2%
15,O=C(CCNS(=O)(=O)c1ccccc1C(F)(F)F)NCc1ccc2c(c1)OCO2,23.1%
16,CCOc1ccc(CN2CCN(Cc3ccc(C)o3)CC2CCO)cc1 (stereo unspecified),5.81%
17,COc1cc(Cl)c(C)cc1NC(=O)[C@@H]1CCCN1C(=O)c1cccs1,31.3%
18,O=C(Nc1ccc(C(=O)NCc2ccccc2Cl)cc1)C1=CSCCO1,-4.56%
19,CN(C)CCCN(C(=O)c1ccc(S(=O)(=O)N2CCCCCC2)cc1)c1nc2ccc(Br)cc2s1,26.2%
20,O=C(Cc1ccc2c(c1)CCCC2)Nc1ccccc1Cl,10.5%
21,CCn1c(COc2c(C)cccc2C)nnc1SCc1nc2ccccc2c(=O)[nH]1,40.2% (active)
22,CCC1(CC)Cc2ccccc2-c2nc(CCl)[nH]c(=O)c21,27.6%
23,CCc1nc2nc(C)c(NS(=O)(=O)c3ccc4c(c3)CCCC4)c(=O)n2[nH]1,-10.4%

row,SMILES,inhibition
1,CC1(C)CCSC(/C=C/c2ccccc2)=N1,44.4% (active)
2,CCCc1[nH]nc2c1C(c1ccc(OC)c(Cn3nc(C)c(Br)c3C)c1)C(C#N)=C(N)O2 (stereo unspecified),11.3%
3,COc1ccccc1OCCC(=O)OCC(=O)NC(=O)NC(C)(C)C,17.9%
4,COc1ccc(Cc2nnc(SCC(=O)Nc3ccc(C)c(C)c3)o2)cc1OC,7.89%
5,Cc1[nH]n(C(N)=S)c(=O)c1N=Nc1ccc(Cl)cc1Cl,47.4% (active)
6,CN(NC(=O)c1ccccc1F)c1nc(C(F)(F)F)nc2ccccc12,6.21%
7,CCc1ccc(CN(C)C(C)C(=O)Nc2ccc(S(=O)(=O)N3CCCC3)cc2)cc1 (stereo unspecified),24.9%
8,COc1ccc(S(=O)(=O)/N=C2\C=C(NS(=O)(=O)c3ccccc3)C(=O)c3ccccc32)cc1,31.1%
9,CCc1n[nH]c(=S)n1/N=C/c1c[nH]c2ccc(Br)cc12,12%
10,CC(=O)N1CCCc2cc(S(=O)(=O)N3CCCC(C(=O)N4CCN(c5cccc(Cl)c5)CC4)C3)ccc21 (stereo unspecified),10.1%
11,Nc1nonc1-n1nnc(C(=O)N/N=C/c2c[nH]c3ccccc23)c1-c1ccccc1,11.6%
12,COC(=O)c1sccc1NC(=O)COc1ccc(Cl)cc1,7.8%
13,Cc1cc(-c2nnc(CCC(=O)NC(c3ccccc3)c3ccccc3)o2)no1,-7.23%
14,Cc1ccc(C)c(CN2CCC(CNC(=O)Nc3ccc(C)c(F)c3)CC2)c1,30.5%
15,O=C(NC1Cc2ccccc2C1)c1cc(COc2cccc(C(F)(F)F)c2)on1,18.4%
16,CCOc1ccc(NC(=O)C2CC(=O)N=C(N)S2)cc1 (stereo unspecified),3.69%
17,Cn1c(CN2CCOCC2)nc2cc(NC(=O)c3ccc(Cl)cc3)ccc21,15.9%
18,CCn1nccc1C(=O)Nc1ccc(Cl)c(Cl)c1,44% (active)
19,O=C(Nc1ccccc1)O/N=C1\CCCCC1c1ccc([N+](=O)[O-])cc1[N+](=O)[O-] (stereo unspecified),24.7%
20,CCCCN1C(=S)NC[C@@H]1C(C)CC (stereo partly specified),20.5%
21,Cc1cccc(C2=N/C(=C/c3cccs3)C(=O)O2)c1,31.5%
22,C/C(N)=C(/C#N)C(=O)COC(=O)c1cc(-c2ccc(C)cc2)nc2ccccc12,11.4%
23,O=S(=O)(NCc1ccc2c(c1)OCO2)c1cccc2nsnc12,1.8%

row,SMILES,inhibition
1,COC(=O)CNC(=O)c1cc(-c2ccncc2)nc2ccccc12,13.6%
2,CCN(CC(=O)NCc1cccs1)c1nnnn1-c1ccccc1,-19.2%
3,Cc1cc([N+](=O)[O-])c(-c2ccc(/C=N/n3cnnc3)o2)cc1Cl,16.2%
4,CCOC(=O)C(=CNc1cccc(C)n1)C(=O)OCC,-6.8%
5,COc1cc(C2C(C(=O)Nc3ccccc3OC)=C(C)Nc3ncnn32)ccc1O (stereo unspecified),8.15%
6,Cc1ccccc1Nc1nnc(SCC(=O)c2cc3ccccc3o2)s1,43.5% (active)
7,Cc1cccc(N=Nc2c(O)[nH]c3ccc(F)cc23)c1,43.6% (active)
8,FC(F)(F)c1cccc(NC(=S)Nc2cccc(Cl)c2)c1,48.1% (active)
9,Cc1nc2sc(C(=O)c3ccccc3)c(N)c2c2c1CCCC2,42.2% (active)
10,CC(C)C(=O)Nc1ccc2c3c(cccc13)CC2,-15.9%
11,CC(C)OCC(O)CN1CCN(C(c2ccccc2)c2ccccc2)CC1 (stereo unspecified),6.5%
12,COc1cc(/C=C2/C(=O)ON=C2C)ccc1OCc1ccccc1F,49% (active)
13,Cc1onc(NC(=O)c2ccc([N+](=O)[O-])o2)c1Br,42.4% (active)
14,Cn1nc(C(C)(C)C)c([N+](=O)[O-])c1C(N)=O,-18.4%
15,COc1cccc(C(=O)Oc2cc(C)[nH]c(=O)c2[N+](=O)[O-])c1,-4.85%
16,CCOC(=O)C(=Cc1ccccc1OC)C(=O)OCC,49.6% (active)
17,Brc1ccc2nc(N3CCCC3)sc2c1,22.5%
18,CCCC(NC(=O)c1ccco1)c1nc2ccccc2[nH]1 (stereo unspecified),14.1%
19,Cc1ccc(CCNC(=O)C2CCN(S(=O)(=O)N3CCCC3)CC2)cc1,4.68%
20,Cc1ccc(S/C(=N\S(=O)(=O)c2ccc(Cl)cc2)c2ccccc2)cc1,41.3% (active)
21,COc1ccc(CS(=O)/C(Cl)=C(/Cl)C(=O)Nc2ccc(OC)nc2)cc1 (stereo unspecified),41% (active)
22,CC(C)NC(=O)C(=O)NCCN1CCN(S(=O)(=O)c2ccc(Cl)cc2)CC1,2.58%
